From publication PMC7862700, “An all-to-all approach to the identification of sequence-specific readers for epigenetic DNA modifications on cytosine” come the findings set out here.

Assay in all cases: DAPPL (digital affinity profiling via proximity ligation, sequencing); 10 mM Tris-HCl pH 7.5, 50 mM NaCl, 1 mM DTT, 4% glycerol, room temperature, 30 min; GST-TFs on glutathione beads, 16-mer random dsDNA library, 0.1% formaldehyde crosslink after washing; high values mean tight binding
Holding throughout (details): protein: recombinant; tags: N-terminal GST; dsDNA, one strand shown

For one test, the target named is T1, ELK1 (Homo sapiens, UniProt P19419 1-428).
T1 sequence: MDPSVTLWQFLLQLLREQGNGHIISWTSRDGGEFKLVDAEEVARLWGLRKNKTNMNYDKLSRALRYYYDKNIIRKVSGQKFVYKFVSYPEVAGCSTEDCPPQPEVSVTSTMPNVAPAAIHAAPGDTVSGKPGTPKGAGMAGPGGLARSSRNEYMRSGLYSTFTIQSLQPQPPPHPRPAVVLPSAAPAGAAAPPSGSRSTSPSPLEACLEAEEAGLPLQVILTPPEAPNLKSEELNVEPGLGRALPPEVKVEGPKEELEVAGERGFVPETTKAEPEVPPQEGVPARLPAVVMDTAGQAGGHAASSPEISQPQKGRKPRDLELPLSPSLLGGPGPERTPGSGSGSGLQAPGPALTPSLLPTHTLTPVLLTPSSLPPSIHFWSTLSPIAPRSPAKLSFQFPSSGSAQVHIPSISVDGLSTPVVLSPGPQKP
The procedure, abridged: (§1)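 Sequencing on an Illumina NextSeq500 followed washing, crosslinking with 0.1% formaldehyde, proximity ligation (BsaI/T4 ligase, 1 h, 37 °C) and PCR amplification of pools that had been incubated for 30 min at room temperature with 200 nmole of a random double-stranded 16-mer DNA library in Tris/NaCl/DTT/glycerol buffer. Each pool held DNA-barcoded human transcription factors, expressed in yeast as GST fusions and captured on glutathione beads, plus a tag-only sample. Binding signal is a hexamer's read frequency for a factor divided by its frequency in the tag-only sample.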

In a further test the target is T2, GABPA (Homo sapiens, UniProt Q06546 1-454).
T2 sequence: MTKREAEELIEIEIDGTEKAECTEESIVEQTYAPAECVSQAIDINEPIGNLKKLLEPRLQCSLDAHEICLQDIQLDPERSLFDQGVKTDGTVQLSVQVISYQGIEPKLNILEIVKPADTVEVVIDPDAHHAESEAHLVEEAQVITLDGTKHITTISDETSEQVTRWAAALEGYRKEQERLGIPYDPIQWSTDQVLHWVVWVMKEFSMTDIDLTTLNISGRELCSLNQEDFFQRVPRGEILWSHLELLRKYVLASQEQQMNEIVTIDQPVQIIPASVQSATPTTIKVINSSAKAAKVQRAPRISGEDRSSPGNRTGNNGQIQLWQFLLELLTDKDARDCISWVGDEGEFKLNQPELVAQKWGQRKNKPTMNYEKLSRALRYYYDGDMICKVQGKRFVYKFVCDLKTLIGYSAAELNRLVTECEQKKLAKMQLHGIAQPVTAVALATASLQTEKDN
Summed up: as §1

The next test addresses ELF1 (Homo sapiens, UniProt P32519 1-619). The procedure, abridged:
as §1

For another test, the target named is T3, EHF (Homo sapiens, UniProt Q9NZC4 1-300).
T3 sequence: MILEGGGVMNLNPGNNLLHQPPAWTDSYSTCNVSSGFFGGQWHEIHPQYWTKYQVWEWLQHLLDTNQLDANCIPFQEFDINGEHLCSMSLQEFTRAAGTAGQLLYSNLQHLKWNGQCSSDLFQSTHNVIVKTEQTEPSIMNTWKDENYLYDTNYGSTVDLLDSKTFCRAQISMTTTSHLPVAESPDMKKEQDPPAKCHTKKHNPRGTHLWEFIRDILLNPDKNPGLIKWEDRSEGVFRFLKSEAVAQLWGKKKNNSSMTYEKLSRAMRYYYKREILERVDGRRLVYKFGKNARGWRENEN
Summed up:
as §1

Another test addresses SPIB (Homo sapiens, UniProt Q01892 1-262). Summed up: as §1
Another test has as its target ETV5 (Homo sapiens, UniProt P41161 1-510). Summed up:
as §1

Another test has as its target T4, SPIC (Homo sapiens, UniProt Q8N5J4 1-248).
T4 sequence: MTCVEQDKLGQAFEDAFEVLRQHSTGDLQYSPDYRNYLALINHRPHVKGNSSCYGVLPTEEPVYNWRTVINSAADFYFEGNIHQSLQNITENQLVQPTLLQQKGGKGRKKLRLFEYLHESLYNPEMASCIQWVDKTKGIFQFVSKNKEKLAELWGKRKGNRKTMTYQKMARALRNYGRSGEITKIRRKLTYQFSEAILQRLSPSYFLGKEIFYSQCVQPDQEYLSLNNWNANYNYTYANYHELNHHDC
The procedure, abridged:
as §1

The target of a further test is ELF4 (Homo sapiens, UniProt Q99607 1-663). The procedure, abridged:
as §1

Another test has as its target T5, ELK4 (Homo sapiens, UniProt P28324-2 1-405).
T5 sequence: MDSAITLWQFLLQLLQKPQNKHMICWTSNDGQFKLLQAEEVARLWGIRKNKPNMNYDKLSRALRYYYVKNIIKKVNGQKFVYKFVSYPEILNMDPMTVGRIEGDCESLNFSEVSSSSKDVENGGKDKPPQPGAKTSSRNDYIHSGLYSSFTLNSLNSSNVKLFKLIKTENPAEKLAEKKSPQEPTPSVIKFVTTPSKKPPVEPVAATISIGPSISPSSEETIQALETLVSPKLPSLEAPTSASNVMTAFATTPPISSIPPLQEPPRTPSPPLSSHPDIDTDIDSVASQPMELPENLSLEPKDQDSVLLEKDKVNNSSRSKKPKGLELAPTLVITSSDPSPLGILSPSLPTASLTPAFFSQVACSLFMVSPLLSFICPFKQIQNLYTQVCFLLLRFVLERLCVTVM
Summed up:
as §1

The target in another test is T6, ELF3 (Homo sapiens, UniProt P78545 1-371).
T6 sequence: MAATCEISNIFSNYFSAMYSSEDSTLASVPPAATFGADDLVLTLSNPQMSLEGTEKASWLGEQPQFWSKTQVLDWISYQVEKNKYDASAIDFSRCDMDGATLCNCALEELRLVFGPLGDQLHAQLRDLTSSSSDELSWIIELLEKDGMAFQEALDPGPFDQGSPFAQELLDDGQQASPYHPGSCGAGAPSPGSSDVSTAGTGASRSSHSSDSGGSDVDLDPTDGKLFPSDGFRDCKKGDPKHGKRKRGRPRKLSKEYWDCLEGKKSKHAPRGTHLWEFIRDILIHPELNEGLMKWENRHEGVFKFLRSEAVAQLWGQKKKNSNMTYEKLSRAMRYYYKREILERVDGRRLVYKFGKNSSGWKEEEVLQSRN
The procedure, abridged:
as §1

The target in a further test is ETV1 (Homo sapiens, UniProt P50549 1-477). Summed up:
as §1

A further test concerns the target T7, ETV3L (Homo sapiens, UniProt Q6ZN32 1-361).
T7 sequence: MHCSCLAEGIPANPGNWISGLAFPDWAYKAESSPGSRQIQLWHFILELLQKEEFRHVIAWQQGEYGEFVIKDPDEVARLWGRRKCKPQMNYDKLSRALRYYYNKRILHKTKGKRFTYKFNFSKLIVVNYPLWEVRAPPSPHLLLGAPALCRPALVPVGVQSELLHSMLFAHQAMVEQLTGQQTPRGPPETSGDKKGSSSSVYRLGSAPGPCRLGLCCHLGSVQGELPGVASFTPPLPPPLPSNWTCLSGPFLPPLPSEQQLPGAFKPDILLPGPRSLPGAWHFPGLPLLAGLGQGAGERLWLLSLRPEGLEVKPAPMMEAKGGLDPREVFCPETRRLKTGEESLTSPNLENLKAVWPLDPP
The procedure, abridged:
as §1

The target of the next test is T8, ETS2 (Homo sapiens, UniProt P15036 1-469).
T8 sequence: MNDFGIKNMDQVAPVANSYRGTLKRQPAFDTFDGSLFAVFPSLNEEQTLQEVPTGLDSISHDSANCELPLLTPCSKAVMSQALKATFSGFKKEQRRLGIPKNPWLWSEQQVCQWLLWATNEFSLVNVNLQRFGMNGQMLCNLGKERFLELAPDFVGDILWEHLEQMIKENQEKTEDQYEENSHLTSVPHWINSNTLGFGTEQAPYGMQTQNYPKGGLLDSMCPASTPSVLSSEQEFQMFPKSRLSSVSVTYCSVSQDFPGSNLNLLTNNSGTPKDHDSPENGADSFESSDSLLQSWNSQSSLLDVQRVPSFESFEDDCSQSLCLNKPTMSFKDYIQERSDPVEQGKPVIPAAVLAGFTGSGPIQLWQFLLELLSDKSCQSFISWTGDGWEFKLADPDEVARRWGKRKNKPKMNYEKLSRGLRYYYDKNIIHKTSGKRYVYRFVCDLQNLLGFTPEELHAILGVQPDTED
Summed up:
as §1

The next test addresses T9, SPDEF (Homo sapiens, UniProt O95238 1-335).
T9 sequence: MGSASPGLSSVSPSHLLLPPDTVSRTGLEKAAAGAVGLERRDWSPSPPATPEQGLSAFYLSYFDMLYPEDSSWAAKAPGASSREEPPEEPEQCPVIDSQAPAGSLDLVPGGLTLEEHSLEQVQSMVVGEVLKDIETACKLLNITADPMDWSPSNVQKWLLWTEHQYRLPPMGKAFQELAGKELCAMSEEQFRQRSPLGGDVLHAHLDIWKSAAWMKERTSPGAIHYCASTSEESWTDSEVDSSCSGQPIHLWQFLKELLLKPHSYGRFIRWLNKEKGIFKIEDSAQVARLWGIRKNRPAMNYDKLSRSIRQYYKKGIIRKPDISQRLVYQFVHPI
The procedure, abridged:
as §1

For another test, the target named is T10, ETV7 (Homo sapiens, UniProt Q9Y603 1-341).
T10 sequence: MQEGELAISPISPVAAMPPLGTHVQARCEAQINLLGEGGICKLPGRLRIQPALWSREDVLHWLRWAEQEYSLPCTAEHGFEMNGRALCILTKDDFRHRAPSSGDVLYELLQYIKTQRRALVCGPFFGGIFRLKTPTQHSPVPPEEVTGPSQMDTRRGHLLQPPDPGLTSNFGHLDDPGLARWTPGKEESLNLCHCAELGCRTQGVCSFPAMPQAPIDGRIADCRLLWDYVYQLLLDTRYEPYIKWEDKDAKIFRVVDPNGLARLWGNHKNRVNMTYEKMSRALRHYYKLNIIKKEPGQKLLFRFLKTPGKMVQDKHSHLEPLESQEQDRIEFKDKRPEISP
Summed up:
as §1

The next test has as its target T11, ETV3 (Homo sapiens, UniProt P41162-2 1-143).
T11 sequence: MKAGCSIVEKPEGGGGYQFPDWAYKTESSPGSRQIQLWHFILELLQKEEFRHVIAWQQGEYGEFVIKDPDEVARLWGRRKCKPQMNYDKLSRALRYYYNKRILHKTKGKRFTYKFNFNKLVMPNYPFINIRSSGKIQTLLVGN
The procedure, abridged:
as §1

The target of the next test is ETV6 (Homo sapiens, UniProt P41212 1-452). The procedure, abridged:
as §1

A further test has as its target T12, ERG (Homo sapiens, UniProt P11308 1-479).
T12 sequence: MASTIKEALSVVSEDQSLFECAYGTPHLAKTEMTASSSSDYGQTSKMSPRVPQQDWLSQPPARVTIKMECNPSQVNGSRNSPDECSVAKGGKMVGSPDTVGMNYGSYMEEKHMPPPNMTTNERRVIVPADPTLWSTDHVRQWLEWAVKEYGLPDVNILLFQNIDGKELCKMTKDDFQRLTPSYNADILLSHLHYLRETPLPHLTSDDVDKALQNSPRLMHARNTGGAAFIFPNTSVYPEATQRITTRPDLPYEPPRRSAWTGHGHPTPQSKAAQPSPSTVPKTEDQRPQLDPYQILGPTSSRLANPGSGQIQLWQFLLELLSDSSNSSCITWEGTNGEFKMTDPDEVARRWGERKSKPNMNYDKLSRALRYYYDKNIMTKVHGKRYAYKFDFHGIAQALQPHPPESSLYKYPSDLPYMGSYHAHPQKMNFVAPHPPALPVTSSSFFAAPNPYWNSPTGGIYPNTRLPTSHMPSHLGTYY
Summed up: as §1

Chain of ETV5 (P41161 whole entry): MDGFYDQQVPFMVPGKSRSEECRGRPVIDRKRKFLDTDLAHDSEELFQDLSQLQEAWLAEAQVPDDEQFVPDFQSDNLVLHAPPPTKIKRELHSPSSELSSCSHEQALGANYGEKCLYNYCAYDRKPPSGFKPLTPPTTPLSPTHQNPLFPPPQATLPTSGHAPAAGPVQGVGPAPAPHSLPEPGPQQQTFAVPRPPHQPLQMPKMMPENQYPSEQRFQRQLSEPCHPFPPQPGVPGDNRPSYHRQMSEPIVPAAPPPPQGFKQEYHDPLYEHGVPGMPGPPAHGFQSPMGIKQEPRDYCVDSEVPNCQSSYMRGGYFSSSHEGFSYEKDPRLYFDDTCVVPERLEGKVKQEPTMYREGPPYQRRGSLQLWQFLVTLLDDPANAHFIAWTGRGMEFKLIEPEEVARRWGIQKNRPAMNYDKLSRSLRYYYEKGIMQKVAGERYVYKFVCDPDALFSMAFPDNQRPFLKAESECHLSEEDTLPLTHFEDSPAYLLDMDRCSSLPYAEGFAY
Chain of ELF1 (P32519 whole entry): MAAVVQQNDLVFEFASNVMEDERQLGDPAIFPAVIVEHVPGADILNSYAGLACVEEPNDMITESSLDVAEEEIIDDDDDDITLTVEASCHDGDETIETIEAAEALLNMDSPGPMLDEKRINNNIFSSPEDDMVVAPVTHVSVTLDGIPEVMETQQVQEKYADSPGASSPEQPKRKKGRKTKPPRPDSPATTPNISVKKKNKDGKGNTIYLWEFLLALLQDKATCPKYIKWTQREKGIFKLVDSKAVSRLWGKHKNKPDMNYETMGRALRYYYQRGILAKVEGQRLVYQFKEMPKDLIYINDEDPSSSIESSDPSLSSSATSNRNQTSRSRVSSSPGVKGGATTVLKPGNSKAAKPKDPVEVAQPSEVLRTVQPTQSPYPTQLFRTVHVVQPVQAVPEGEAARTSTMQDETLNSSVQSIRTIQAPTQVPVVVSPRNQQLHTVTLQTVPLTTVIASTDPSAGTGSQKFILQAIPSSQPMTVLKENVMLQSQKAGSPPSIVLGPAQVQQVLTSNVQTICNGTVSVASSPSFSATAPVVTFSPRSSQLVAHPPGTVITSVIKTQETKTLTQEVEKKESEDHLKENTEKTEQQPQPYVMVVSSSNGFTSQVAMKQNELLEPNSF
Chain of SPIB (Q01892 whole entry): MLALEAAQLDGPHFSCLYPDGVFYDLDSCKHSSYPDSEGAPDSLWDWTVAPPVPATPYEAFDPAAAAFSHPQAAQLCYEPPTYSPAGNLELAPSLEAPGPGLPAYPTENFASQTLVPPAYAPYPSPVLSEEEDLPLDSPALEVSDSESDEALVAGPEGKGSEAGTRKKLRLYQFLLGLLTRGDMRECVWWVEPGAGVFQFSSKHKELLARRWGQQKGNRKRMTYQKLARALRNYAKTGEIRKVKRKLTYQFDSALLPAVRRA
Chain of ETV1 (P50549 whole entry): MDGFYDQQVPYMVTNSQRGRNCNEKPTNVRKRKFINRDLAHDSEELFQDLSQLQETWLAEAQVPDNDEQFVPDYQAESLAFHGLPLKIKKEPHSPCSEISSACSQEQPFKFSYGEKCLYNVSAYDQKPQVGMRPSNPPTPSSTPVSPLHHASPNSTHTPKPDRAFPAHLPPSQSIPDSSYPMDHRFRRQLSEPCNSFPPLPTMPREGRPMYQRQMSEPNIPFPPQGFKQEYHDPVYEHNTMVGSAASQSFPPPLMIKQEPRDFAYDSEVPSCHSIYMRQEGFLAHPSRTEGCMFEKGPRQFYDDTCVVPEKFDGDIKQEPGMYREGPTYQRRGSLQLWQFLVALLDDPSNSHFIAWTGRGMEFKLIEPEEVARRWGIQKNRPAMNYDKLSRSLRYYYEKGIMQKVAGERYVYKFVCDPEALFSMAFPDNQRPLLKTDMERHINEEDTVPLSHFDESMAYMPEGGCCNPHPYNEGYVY
Chain of ETV6 (P41212 whole entry): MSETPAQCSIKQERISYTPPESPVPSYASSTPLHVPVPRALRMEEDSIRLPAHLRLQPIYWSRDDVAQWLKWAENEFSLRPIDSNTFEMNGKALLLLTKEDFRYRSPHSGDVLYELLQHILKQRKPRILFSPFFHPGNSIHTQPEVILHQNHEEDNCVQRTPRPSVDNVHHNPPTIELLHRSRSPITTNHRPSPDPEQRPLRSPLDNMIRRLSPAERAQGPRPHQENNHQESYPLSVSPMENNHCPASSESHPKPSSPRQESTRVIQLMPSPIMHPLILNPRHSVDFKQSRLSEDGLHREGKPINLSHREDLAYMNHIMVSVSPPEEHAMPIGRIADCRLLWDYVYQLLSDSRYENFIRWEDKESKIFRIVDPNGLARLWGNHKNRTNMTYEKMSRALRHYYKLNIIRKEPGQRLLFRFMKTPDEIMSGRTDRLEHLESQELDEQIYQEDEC
Chain of ELF4 (Q99607 whole entry): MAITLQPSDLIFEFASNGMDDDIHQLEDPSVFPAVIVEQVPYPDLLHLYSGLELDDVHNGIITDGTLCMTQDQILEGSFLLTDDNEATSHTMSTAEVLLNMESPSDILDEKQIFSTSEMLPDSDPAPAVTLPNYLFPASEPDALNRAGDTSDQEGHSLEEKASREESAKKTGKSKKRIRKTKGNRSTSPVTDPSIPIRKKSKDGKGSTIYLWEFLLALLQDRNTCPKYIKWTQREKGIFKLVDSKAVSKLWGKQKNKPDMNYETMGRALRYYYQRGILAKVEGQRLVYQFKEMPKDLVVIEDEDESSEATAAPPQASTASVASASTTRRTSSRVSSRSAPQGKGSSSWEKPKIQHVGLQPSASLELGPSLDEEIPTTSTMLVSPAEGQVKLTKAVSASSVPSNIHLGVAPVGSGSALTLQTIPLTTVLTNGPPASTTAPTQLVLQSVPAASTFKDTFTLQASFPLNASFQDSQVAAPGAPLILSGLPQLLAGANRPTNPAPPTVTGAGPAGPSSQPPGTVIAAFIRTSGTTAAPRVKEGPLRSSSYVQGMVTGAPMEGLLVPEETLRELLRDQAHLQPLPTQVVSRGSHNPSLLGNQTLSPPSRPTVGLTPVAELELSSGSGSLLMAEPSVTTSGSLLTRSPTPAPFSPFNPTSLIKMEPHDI

ACACGG: the binding signal with ELK1 was 1.03 fold enrichment (6-mer frequency, TF over GST control); with GABPA, 1.05 fold enrichment (6-mer frequency, TF over GST control); with ELF1 it was 1.06 fold enrichment (6-mer frequency, TF over GST control); in the test with EHF, 1.05 fold enrichment (6-mer frequency, TF over GST control); with SPIB, 1.1 fold enrichment (6-mer frequency, TF over GST control); with ETV5, 1.04 fold enrichment (6-mer frequency, TF over GST control). The binding signal with SPIC was 1.06 fold enrichment (6-mer frequency, TF over GST control); with ELF4 it was 1.05 fold enrichment (6-mer frequency, TF over GST control); with ELK4, 1.07 fold enrichment (6-mer frequency, TF over GST control); with ELF3 it was 1.06 fold enrichment (6-mer frequency, TF over GST control); with ETV1, 1.1 fold enrichment (6-mer frequency, TF over GST control); with ETV3L, 1.06 fold enrichment (6-mer frequency, TF over GST control). For the same sequence, the binding signal is 1.08 fold enrichment (6-mer frequency, TF over GST control) with ETS2; 1.17 fold enrichment (6-mer frequency, TF over GST control) with SPDEF; 1.03 fold enrichment (6-mer frequency, TF over GST control) with ETV7; 1.13 fold enrichment (6-mer frequency, TF over GST control) in the test with ETV3; 1.06 fold enrichment (6-mer frequency, TF over GST control) in the test with ETV6.
For the sequence TGGAAC, the binding signal is 1.02 fold enrichment (6-mer frequency, TF over GST control) with ERG; 1 fold enrichment (6-mer frequency, TF over GST control) with ELF1; 1.04 fold enrichment (6-mer frequency, TF over GST control) in the test with EHF; 1.04 fold enrichment (6-mer frequency, TF over GST control) with SPIB; 1.05 fold enrichment (6-mer frequency, TF over GST control) with ETV5; 1.05 fold enrichment (6-mer frequency, TF over GST control) in the test with ELF3. In addition, in the test with ETV1, the binding signal was 1.04 fold enrichment (6-mer frequency, TF over GST control).
